Screening results: PubChem, National Center for Advancing Translational Sciences (NCATS)
FEN1 inhibitor: blocks human flap endonuclease 1; P39748; Recombinant FEN1 flap cleavage, fluorescence, 15 min; Potency, µM (titrated, usually from 114 µM), inactives show at the highest dose activity change, negative = inhibition, actives largely listed as inhibitors; 0.35% of 390,000 active; further: potency means the concentration at half of the fitted maximal effect; nearly all actives have a fitted effect of over 65% in size
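FEN1 at 10 nM, compound pretreatment for 15 min (room temperature), 50 nM final substrate to initiate; endpoint reads at 0 and 15 min; DMSO-only plates used as vehicle background.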
TDP1 block: TDP1 (human) enzyme inhibition; Q9NUW8; recombinant TDP1, AlphaScreen DNA substrate cleavage; Potency, µM (doses to about 130 µM), without a hit: at the highest dose activity change, negative = inhibition, actives largely listed as inhibitors; 0.28% of 350,000 active; AID 485290; further: potency means the concentration at half of the fitted maximal effect; nearly all actives have a fitted effect of over 40% in size
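Enzyme-compound mixtures sat 15 min at room temperature, followed by a 5 min reaction with 15 nM final substrate and 10 min with AlphaScreen beads. Recombinant human Tdp1 was used at 1 nM final.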
WRN inhibitor: inhibitors of human WRN helicase; Potency, µM (series often up to 114 µM), for the others: at the top dose activity change, negative = inhibition, most hits filed as inhibitors; 0.46% of 360,000 active; WRN helicase unwinding, fluorescent forked duplex, kinetic; AID 651768; further: potency means the concentration at half of the fitted maximal effect; nearly all actives have a fitted effect of over 55% in size
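Fluorescence dequenching readout, ex 525 nm/em 598 nm, kinetic mode: forked duplex DNA (100 nM final) with adjacent fluorophore and quencher unwound by WRN (20 nM final) with 2 mM ATP. Compound preincubation 15 min, room temperature.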
Tb PFK block: T. brucei PFK enzyme inhibition. T. brucei PFK, ADP-Glo luminescence. Potency, µM (series often up to 57.5 µM), for inactives: top-dose activity, negative = inhibition, usual class: inhibitors. 0.17% of 330,000 active. AID 485367. O15648;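 further: potency means the concentration at half of the fitted maximal effect; 0% = uninhibited 1x PFK enzyme wells and -100% = no-enzyme wells; nearly all actives have a fitted effect of over 60% in size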
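PFK 1.25 nM, F6P 0.5 mM, ATP 0.1 mM, 0.1 M TEA pH 8.0, 5 mM MgCl2, 0.01% Tween20, 0.1% BSA; 45 min RT. ADP-Glo readout. qHTS titration up to 57 uM; curves fitted, compounds curve-classed.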
PGK inhibitor: T. brucei PGK inhibition | P07378 | PGK/GAPDH coupled, Kinase-Glo luminescence, 60 min | Potency, µM (doses to about 57.5 µM), without a hit: at the highest dose activity change, negative = inhibition, hits mostly inhibitors | 0.043% of 380,000 active | AID 602233; further: potency means the concentration at half of the fitted maximal effect; nearly all actives have a fitted effect of over 60% in size
Target sequence (P07378 whole entry, looked up): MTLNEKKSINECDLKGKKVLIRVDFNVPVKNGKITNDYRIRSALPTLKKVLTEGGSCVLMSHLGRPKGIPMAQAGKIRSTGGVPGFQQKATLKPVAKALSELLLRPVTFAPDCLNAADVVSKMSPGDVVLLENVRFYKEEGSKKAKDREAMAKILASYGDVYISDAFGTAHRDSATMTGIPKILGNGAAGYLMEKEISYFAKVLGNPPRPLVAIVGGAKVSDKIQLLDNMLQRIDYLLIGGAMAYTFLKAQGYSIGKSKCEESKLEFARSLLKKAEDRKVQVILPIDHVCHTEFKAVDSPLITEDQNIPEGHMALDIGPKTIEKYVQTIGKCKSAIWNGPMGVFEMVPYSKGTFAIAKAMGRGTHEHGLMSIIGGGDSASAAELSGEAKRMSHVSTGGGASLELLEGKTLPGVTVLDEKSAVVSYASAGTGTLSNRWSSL
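Recombinant glycosomal PGK reaction used 1,3-bisphosphoglycerate generated in-well by GAPDH (100nM final) in 100mM TEA pH 7.6, 5mM MgCl2, 0.01% Tween-20. After 60 minutes at room temperature, ATP was read by Kinase-Glo Plus luminescence end-point.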
PI5P4Ka inh: inhibitors of human PI5P4K alpha. P48426. PI5P4Kalpha enzyme, ADP-Glo luminescence, 60 min; active compounds read low. max response, %. 1.2% of 330,000 active. AID 652105; active means max response of -50% or lower; inconclusive means between -30% and -50%; inactive means -30% or higher; further: value at the top dose of about 77 µM
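ADP-Glo luminescence end-point read after a 60 min room-temperature kinase reaction of PI5P4Kalpha plus substrate, initiated with ATP at 5 microM final. Buffer: 0.038 M HEPES pH 7.4, EGTA, 0.1% CHAPS, 5% DMSO.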
* marks the source's active call; other numbers are inactive results; i = inactive; ? = inconclusive; / = not tested or not shown; [ ] = dose if it differs, or a comment. Hits are enriched below; roughly 1.5% of the tested compounds scored in any of these assays. Unless noted, the call rests on the fitted dose curve; in most records, active means well fitted curve in the direction sought with a large enough effect; inconclusive means small, poorly fitted or top-dose-only effect, or another doubt; inactive means no such curve, though single readings can be large; an effect the other way counts as inactive or inconclusive. Unless noted, on the % scale 0 is the no-effect control and ±100 the full control effect.

SMILES	FEN1 inhibitor	TDP1 block	WRN inhibitor	Tb PFK block	PGK inhibitor	PI5P4Ka inh
O=C(COC(=O)/C=C/c1ccco1)Nc1ncc(Cl)cc1Cl	8%	20µM*	-18%[57.1 µM]	?	/	-20
CCOc1ccccc1OCC(=O)NNC(=O)Cn1cnc2c1c(=O)n(C)c(=O)n2C	6%	6%	4%	0%	8%	-9
Cc1cc2c(nc1C)CCCCN2C[C@H](C)O/N=C1/[C@H]2O[C@@H]2[C@@H](O)[C@H]2[C@H]1CCn1c(=O)n(-c3ccccc3)c(=O)n12	/	6%[21 µM]	/	/	/	/
O=C1c2ccccc2C(=O)c2c(NCCCN(CCO)CCO)cccc21	20µM*	4%	25µM*	1%	-14%	0
CC[n+]1c(/C=C/Nc2ccccc2)sc2ccccc21	-9%	7%	0%[57.1 µM]	0%	-6%	2
O=C(O)c1cccc(NC(=S)NC(NC(=O)c2cccc([N+](=O)[O-])c2)C(Cl)(Cl)Cl)c1 (centres undefined)	-9%	79µM*	?	3%	-29%	1
C/C=C\C=C/C(=O)Nc1cccc(C2=NOC3(C2)C[C@@H](C(N)=O)N(C(=O)/C=C/CC)C3)c1 (some centres undefined)	-14%	5%	?	3%	4%	-65*
CCCCCCCCC(=O)c1c(OC)oc(C=O)cc1=O	/	/	-13%[11.6 µM]	/	-1%	-84*
Cc1ccc(O)c(N=Nc2ccccc2)n1	-5%	17%[56.1 µM]	-4%	/	16µM*	-78*
CCCCC[C@H](O)/C=C/[C@H]1C=CC(=O)[C@@H]1C/C=C\CCCC(=O)O	/	5%	/	30µM*	/	/
CC(=O)NC1[C@H]([C@H](O)[C@H](O)CO)OC(C(=O)O)=C[C@H]1N=C(N)N (some centres undefined)	/	6%	/	/	/	/
Cc1cc(N=Nc2ccc(C)c(N=Nc3cc(C)c(N)cc3N)c2)c(N)cc1N	22µM*	/	-7%[11.6 µM]	?	1%	-28
Cc1ccc(O)c(NC(=O)c2noc3c2CCCC3)c1	-7%	0%	/	/	i	/
Cc1ccc(NS(=O)(=O)c2cc3c(cc2Cl)CCC(=O)N3)cc1Cl	/	1%	/	/	/	/
COc1cccc(C(=O)OCC(=O)NC23CC4CC(CC(C4)C2)C3)c1	-7%	-6%	-5%	0%	-8%	7
COc1ccccc1N(C)C	-5%	/	/	/	/	/
O=C1C2C3C=CC(C3)C2C(=O)N1c1ncn[nH]1 (centres undefined)	4%	16µM*	-14%	?	?	/
O=c1nc2s/c(=C\c3ccc(-c4ccccc4[N+](=O)[O-])o3)c(=O)n2nc1-c1ccccc1	-3%	-3%	14µM*	-5%	-3%	?
CC(=O)Nc1ccc2c(c1)Cc1cc(N3C(=O)C=CC3=O)ccc1-2	?	/	35µM*	/	i	?
CC(=O)Nc1ccc(S(=O)(=O)Nc2ccc(C)c(C)c2)cc1	/	0%	/	/	/	/
CCC1(CC)NC(=O)N(CC(=O)Nc2sc3c(c2C(N)=O)CCC3)C1=O	-28%	/	?	-11%	-10%	-70*
COc1ccc2nc3cccc(OC)c3nc2c1	?	2%	0%[11.6 µM]	?	-12%	-7
O=C1N/C(=C/c2ccc(N3CCOCC3)o2)C(=O)N1c1ccccc1	3%	-2%	?	?	-7%	-9
O=S(=O)(O)c1ccc2c(c1)-c1nc-2nc2[nH]c(nc3nc(nc4[nH]c(n1)c1ccc(S(=O)(=O)O)cc41)-c1ccc(S(=O)(=O)O)cc1-3)c1ccc(S(=O)(=O)O)cc21	/	0.1µM*	/	/	/	/
CCOC(=O)c1c(NC(=O)CN2C(=O)NC3(CCCCC3C)C2=O)sc(C)c1C (centres undefined)	3%	3%	-6%	-1%	i	-5
SMILES	FEN1 inhibitor	TDP1 block	WRN inhibitor	Tb PFK block	PGK inhibitor	PI5P4Ka inh
c1ccc2c(-c3cncc4ccccc34)cncc2c1	-4%	/	5%	/	-7%	-73*
Cc1cc2c(s1)c1cnn(Cc3ccc(F)c(F)c3F)c(=O)c1n2C	/	-3%	/	/	/	/
Cc1sc2ccccc2[n+]1CCC[n+]1c(C)sc2ccccc21	-27%	/	/	/	/	/
O=C1CCc2cc(Cl)c(S(=O)(=O)Nc3ccc(Cl)c(Cl)c3)cc2N1	/	1%	/	/	/	/
O=S(=O)(c1cccc(Cl)c1)N1CCN(c2nc(-c3cccs3)nc3ccccc23)CC1	16%	1%	/	/	/	/
O=C(O)c1ccc2c(c1)C(=O)N(CCc1ccccc1)C2=O	4%	/	0%	-1%	-9%	-65*
CCC1(c2ccccc2)NC(=O)N(CC(=O)N2CCN(S(=O)(=O)c3ccccc3)CC2)C1=O (centres undefined)	7%	3%	3%	0%	i	-65*
O=C(O)Cn1cc(/C=N/NC(=O)c2cc3cc(Br)ccc3o2)c2ccccc21	-27%	/	?	-9%	-4%	-75*
COc1ccccc1OC(=O)c1cc2ccccc2oc1=O	2%	/	3%	7%	0%	0
CCOC(=O)c1ccccc1NC(=O)COC(=O)C1CCCC1	0%	/	-11%	-11%	3%	4
O=C(O)CCCCCNS(=O)(=O)c1ccc2c3c(cccc13)C(=O)N2	-1%	/	?	2%	-2%	-13
COc1cc(/C=C/C(=O)c2c(O)cc(C)oc2=O)cc(OC)c1O	-36%	10%	-16%	-3%	-9%	2
C#CCOCCOCCOCCNc1nc(N2CCN(C(=O)CCCCCCCCCCNC(=O)[C@H](CCCCN)n3cc(CCO)nn3)CC2)nc(N2CCN(C(=O)CCCCCCCCCCNC(=O)[C@H](CCCN=C(N)N)n3cc(C[C@@H](C)CC)nn3)CC2)n1	22µM*	9%	35µM*	-5%	14%	-66*
CC(C)CN(C)c1ccc(/C=C2\C=Cc3ccccc32)cc1	4%	/	/	/	/	/
Cc1cc(NC(=O)CSCC(=O)OCC(=O)Nc2ccc(OC(F)F)cc2)no1	-1%	-2%	-3%	7%	-9%	0
O=C(/C=C/c1ccccc1)Nc1cc(NC(=O)/C=C/c2ccccc2)cc(C(=O)O)c1	?	/	-7%[11.6 µM]	1%	-8%	-56*
N[C@@H](Cc1cc(I)c(Oc2cc(I)c(O)c(I)c2)c(I)c1)C(=O)O	9%	4%	-26%	/	0%	-62*
CCOC(=O)c1c(NC(=O)COc2ncnc3ccccc23)sc(C)c1C	-16%	1%	7%	-6%	-9%	5
Cc1nc(SCC(=O)O)c(C#N)c2c1CCCC2	-6%	10µM*	45µM*	0%	-16%	?
Cc1ccc(SC2=C(Sc3ccc(C)cc3)C(=O)c3ccccc3C2=O)cc1	-23%	12%	79µM*	1%	-5%	-15
NS(=O)(=O)Nc1c(Br)cc(Br)c2cccnc12	?	0%	/	/	/	/
O=C(O)c1ccc(-c2ccc(/C=C3\NC(=O)N(Cc4ccc(Cl)cc4)C3=O)o2)cc1	-2%	13µM*	-10%[11.6 µM]	0%	-2%	-5
Cc1ccc(NC(=O)C2CC(=O)Nc3nc4ccccc4n32)c(C)c1 (centres undefined)	4%	/	0%	2%	-9%	2
